This is part of a sample that, as a whole, favours compounds with a hit. Of some 79,000 tested, about 15% had one in any assay. Values without a mark were called inactive. Activity calls are given as the source filed them. No stated cut-off is given here; in the data, active means growth inhibition above about 70%; inactive means the rest. *1 amine or outer side, *2 acyl side, *3 side chain or, on linkers, in order; H or OH if unused. Where a SMILES comes first, the peptide text is derived from it. [ ]: non-standard residue; d: D form. X12 = NC(N)=NCC(O)CC(N[*:1])C(=O)[*:2]; Orn = NCCC[CH](N)C(=O)O
How the values were obtained:
[1] = NCI Yeast Anticancer Drug Screen. Data for the rad50 strain (AID 155);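 further: 0% = growth of vehicle-only cultures of the same strain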; conditions: S. cerevisiae rad50 strain growth inhibition; at 50.0 µM; stronger effect = higher value
Method in brief: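 Cells are treated with compound, grown, and their growth is then scored against vehicle-only cultures of the same repair-deficient yeast strain.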

[2] = NCI Yeast Anticancer Drug Screen. Data for the mec2-1 strain (AID 157); conditions: S. cerevisiae mec2-1 strain, at 50.0 µM, stronger effect = higher value
Method in brief: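 Each compound was tested on mec2-1 yeast, a strain altered in DNA damage repair or cell cycle control. Growth inhibition is reported relative to vehicle.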

[3] = NCI Yeast Anticancer Drug Screen. Data for the sgs1 mgt1 strain (AID 161);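 further: 0% = growth of cultures given vehicle only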; conditions: S. cerevisiae sgs1 mgt1 strain, at 50.0 µM, stronger effect = higher value
Method in brief: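 Inhibition of yeast growth, normalised to vehicle-treated controls, is reported for a strain bearing genetic alterations in DNA damage repair.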

[4] = NCI Yeast Anticancer Drug Screen. Data for the cln2 rad14 strain (AID 165);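 further: 0% = growth equal to vehicle treated cultures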; conditions: S. cerevisiae cln2 rad14 strain, at 50.0 µM, stronger effect = higher value
Method in brief: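 Test compounds were added to cln2 rad14 yeast cultures; inhibition of growth was then determined by comparison with vehicle treatment.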

[5] = NCI Yeast Anticancer Drug Screen. Data for the bub3 strain (AID 167); conditions: S. cerevisiae bub3 mutant strain, at 50.0 µM, stronger effect = higher value
Method in brief: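 Part of a panel of yeast mutants defective in DNA damage repair or cell cycle regulation. Each strain is grown with compound, and inhibition is calculated relative to solvent-treated cultures.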

[6] = NCI Yeast Anticancer Drug Screen. Data for the mlh1 rad18 strain (AID 175); conditions: S. cerevisiae mlh1 rad18 strain growth inhibition; at 50.0 µM; stronger effect = higher value
Method in brief: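 Inhibition values reflect reduced growth of mutant yeast versus vehicle-treated controls following compound exposure; the mutations affect DNA damage repair.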

Row | Compound | growth inhibition [1] | growth inhibition [2] | growth inhibition [3] | growth inhibition [4] | growth inhibition [5] | growth inhibition [6]
1 | C(=C1\COC(c2ccccc2)=N1)/c1ccc2c(c1)OCO2 | -13.2% | 14.8% | 13.8% | -19.6% | -5% | 26.9%
2 | CCCCCCCCCC(=O)N/N=C/c1cccs1 | 0.95% | 24.2% | 3.9% | -12.7% | 35.8% | 15.3%
3 | OC1CSCCSCCCSCCSC1 | 34.1% | 22.4% | 44.5% | 15.5% | 35.1% | 40.4%
4 | N=C1C(O)C2(I)c3ccccc3N3C(=N)C(O)C4c5ccccc5N1C4C32 (stereo not drawn) | 5.55% | 2.85% | -38.5% | -5.8% | -29.4% | 8.95%
5 | C/C=C/C(O)CCCC (stereo not drawn) | -13.2% | -7.15% | 4.15% | 2.75% | -28.2% | -7.2%
6 | O=C(O)CCCc1ccc(N(CCO)CCO)cc1 | 5.3% | 2.55% | -3.1% | 18% | 8.05% | 19%
7 | O=C(Cl)C1C2C=CC(C2)C1C(=O)Cl (stereo not drawn) | 3.1% | -20.4% | -2.35% | -9.15% | 15.6% | 2.55%
8 | O=C(O)CC1CCCCCC1 | 21.9% | 8.25% | 12.8% | 12.9% | 32.8% | 12%
9 | Cc1ccsc1/C=N/Nc1cnccn1 | 11.1% | 2.6% | 17.3% | 6.15% | 0.4% | 19.9%
10 | CC1CCCCC12COC(O)CO2 (stereo not drawn) | -22.5% | -23.4% | -19.1% | -11.7% | -24.1% | -31.9%
11 | Oc1ccc(-c2csc(Nc3ccccn3)n2)cc1O | 98.4% (active) | 99% (active) | 99% (active) | 97.2% (active) | 97.7% (active) | 98.8% (active)
12 | C[n+]1ccccc1CCC(=O)Nc1ccccc1 | -0.65% | 14.9% | 2.05% | 0.05% | 0.7% | -17.9%
13 | OCC1(OC2OC(CF)C(O)C(O)C2O)OC(CF)C(O)C1O (stereo not drawn) | -1.1% | 0.75% | -5.65% | -23.5% | 3.3% | 3.85%
14 | NC(=O)N/N=C/C(/C=N/NC(N)=O)[N+](=O)[O-] | -3.8% | -7.4% | -10.3% | -1.75% | -14.6% | 6.8%
15 | CCCN1C(=O)c2cc(=O)n(Cc3ccccc3)c(O)c2C1C (stereo not drawn) | 6.95% | 33% | 4.7% | 8.4% | -9.45% | 13.8%
16 | CC(C)CC1=[N+]=C(NC#N)N=C(CCC(=O)Nc2ccccc2[N+](=O)[O-])C1 | -10.1% | -5.5% | -5.55% | 20.9% | 0.65% | 1.7%
17 | CCCC1(C(=O)O)NC(=O)NC1=O (stereo not drawn) | -4.7% | -11.3% | -14.7% | -12.6% | -1.1% | -8.1%
18 | Cc1cccc(C)c1NC(=O)Oc1ccc(Cl)cc1Cc1ccccc1 | 98.5% (active) | 99.5% (active) | 99.6% (active) | 98.9% (active) | 99.3% (active) | 99.3% (active)
19 | CC(C)c1cc(C(F)(F)F)nc(NNc2nc(C(C)C)cc(C(F)(F)F)n2)n1 | -19.6% | -25.1% | -16.5% | -13.2% | -15.4% | -34.1%

Row | Compound | growth inhibition [1] | growth inhibition [2] | growth inhibition [3] | growth inhibition [4] | growth inhibition [5] | growth inhibition [6]
20 | CC(=O)NCC(O)c1ccc([N+](=O)[O-])cc1 (stereo not drawn) | -23.3% | -31.1% | 1.4% | 7% | -14.1% | -23%
21 | CSCC[C@H](NC(C)=O)B1OCCO1 | 9.85% | 21.4% | 2.95% | 6.05% | -4.6% | 19.5%
22 | COc1cc(/C=N/NC2=NCCN2)ccc1O | 24.4% | 11.8% | 13.2% | 14.8% | 18.9% | 11.8%
23 | COc1ccc(Br)cc1/C=N\NC(=O)c1ccccc1N(C)C | -24.2% | -11.6% | -10.8% | 6.6% | -3.05% | -4.25%
24 | COc1ccc(-n2cnc3c(cnn3C3OC(CO)C(O)C3O)c2=O)cc1 (stereo not drawn) | 8.7% | 2.95% | 8.45% | 23.3% | -4.25% | 3.3%
25 | CC(C(=O)O)C(Nc1ncnc2c1ncn2C1OC(CO)C(O)C1O)C(=O)O (stereo not drawn) | -8.4% | -12.2% | -27.6% | -2.1% | 3.5% | -26.4%
26 | COC(=O)[C@@H]1Cc2ccc(OC)c(c2)OCCC(=O)N1 | -37% | 0% | 21.7% | -2.95% | -13% | -12.2%
27 | Oc1ccc(CCC2CCNCC2)cc1 | 7.75% | 23.4% | 7.7% | -27.2% | -11.1% | -30.1%
28 | NC(N)=NCCCS | 11.9% | 11.3% | 14.3% | -7.8% | 4.15% | 7.05%
29 | COC(=O)C1(CC(=O)c2ccc(Cl)cc2Cl)NC(=S)NC(=O)C1C#N (stereo not drawn) | 19.4% | 9.05% | -8.2% | 16.2% | 4.45% | 18.8%
30 | CCOC(=O)CC(=O)c1cc(OC)c(OC)c(OC)c1 | 7.05% | 16.8% | 8.4% | -75% | 39.9% | 20.4%
31 | BrC1CC1(c1ccccc1)c1ccccc1 (stereo not drawn) | 0.1% | 0.35% | -3.5% | -6.4% | 3.65% | -0.3%
32 | O=C(O)C(Cc1ccccc1)NC(c1ccc(Cl)cc1)P(=O)(O)O (stereo not drawn) | 14.3% | 7.95% | -2.3% | 12.8% | -4.8% | 20.8%
33 | O=C1OC(c2cccc(Cl)c2)=N/C1=C\c1ccccc1 | 13.9% | 2.85% | 13.5% | 14.8% | 10.9% | -5.05%
34 | O=C(Nc1nc(C23CC4CC(CC(C4)C2)C3)cs1)c1cc2ccc(O)cc2oc1=O | 0.7% | 15.8% | 3.55% | 21.9% | 0.2% | -16.6%
35 | C=CCNC(=S)N(Cc1ccccc1)Cc1ccccc1 | 86.2% (active) | 80% (active) | 91.9% (active) | 82.9% (active) | 88.7% (active) | 86.5% (active)
36 | CCSC1(SCC)C(=O)OC2=C(CCCCC2)C1N(C)c1ccccc1 (stereo not drawn) | -15.2% | -12.7% | -14.4% | -22.6% | 1.1% | -12.7%
37 | CC(O)C(NC(=O)C(CCCN)NC(=O)C(CC(O)CN=C(N)N)NC(=O)C(N)CCCN=C(N)N)C(=O)NC(CCCN)C(=O)NC(CC(O)CN=C(N)N)C(=O)NC(Cc1ccc(O)cc1)C(=O)O (stereo not drawn) (tested in a mixture with another compound) (H-R[X12][Orn]T[Orn][X12]Y-OH; configuration not given here) | 39.6% | -3.3% | 19.5% | 8.45% | 27.9% | 38.1%
38 | CCCC(C)(C#N)c1ccc(OC)cc1 (stereo not drawn) | 33.8% | 13.2% | 31.6% | 1.65% | 32.4% | -11.8%
